Screening data: PubChem, National Center for Advancing Translational Sciences (NCATS)
Compounds with a hit are over-represented: about 6.9% of the library has one in this group of screens.
VDR inh – Inhibitors of the vitamin D receptor (VDR): qHTS; VDR-SRC2-3 peptide fluorescence polarization, 2 h; Potency, µM, inactives show max response, negative = inhibition, usual class: inhibitors; hit rate 0.93% among 400,000; further: on the % scale 0 is the no-effect control and ±100 the full control effect
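Fluorescence polarization assay of small-molecule disruption of VDR binding to coregulator peptide SRC2-3. Compounds and controls pin-transferred, then read after 2 h incubation at ambient room temperature.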
JMJD2A Tudor – qHTS Assay for Inhibitors of JMJD2A-Tudor Domain; Lysine-specific demethylase 4A (Homo sapiens), O75164; AlphaScreen JMJD2A-Tudor / H3K4me3 peptide binding; Potency, µM (top dose mostly 114 µM), inactives show at the top dose activity change, negative = inhibition, hits mostly inhibitors; hit rate 4.4% among 390,000; AID 504339, 2011; further: on the % scale 0 is the no-effect control and ±100 the full control effect; nearly all actives have a fitted effect of over 50% in size
HP1b binding inh – HTS for Inhibitors of HP1-beta Chromodomain Interactions with Methylated Histone Tails; AlphaScreen HP1-beta / biotin-H3K9me3 peptide binding; Potency, µM (titrated, usually from 114 µM), for the others: at the highest dose activity change, negative = inhibition, usual class: inhibitors; hit rate 0.56% among 390,000; AID 540317, 2011; further: nearly all actives have a fitted effect of over 70% in size
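Compound inhibition of the preformed complex between 50 nM HP1-beta and 50 nM biotinylated H3K9me3 peptide was read by AlphaScreen. Buffer was PBS pH 7.4 with 0.01% Tween-20. Incubations ran 30 min at room temperature, with 10 ug/mL donor/acceptor beads.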
BAZ2B block – qHTS Assay for Inhibitors of BAZ2B; Bromodomain adjacent to zinc finger domain protein 2B (Homo sapiens), Q9UIF8; AlphaScreen BAZ2B-H3K14Ac peptide displacement; Potency, µM (doses to about 114 µM), for the others: top-dose activity change, negative = inhibition, hits mostly inhibitors; hit rate 4.4% among 360,000; AID 504333, 2011; further: on the % scale 0 is the no-effect control and ±100 the full control effect; nearly all actives have a fitted effect of over 60% in size
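In this displacement format the biotinylated H3(5-23) peptide acetylated at Lys14 serves as ligand at 50 nM, with BAZ2B at 50 nM in PBS pH 7.4 containing 0.01% Tween-20. Donor and acceptor beads are 10 ug/mL final.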
L3MBTL1 inh – qHTS Assay for the Inhibitors of L3MBTL1; Lethal(3)malignant brain tumor-like protein 1 (Homo sapiens), Q9Y468; AlphaScreen L3MBTL1–H3K9me1 peptide binding; Potency, µM (series often up to 57.1 µM), inactives show at the top dose activity, negative = inhibition, most hits filed as inhibitors; hit rate 0.66% among 230,000; further: on the % scale 0 is the no-effect control and ±100 the full control effect; nearly all actives have a fitted effect of over 60% in size
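Read-out is AlphaScreen signal from streptavidin donor and nickel chelate acceptor beads (10 ug/mL final each) bridging L3MBTL1 (50 nM) and biotinylated K9-monomethylated H3(1-15) peptide (75 nM), after 30 min compound exposure at room temperature.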
PLK1 PBD block – qHTS for Inhibitors of PLK1-PDB (polo-like kinase 1 - polo-box domain): Primary Screen; hit rate 2.8% among 360,000; Plk1 PBD binding of FITC phosphopeptide, fluorescence polarization; AID 720504, 2013; Potency, µM, without a hit: max response, negative = inhibition, most hits filed as inhibitors; Serine/threonine-protein kinase PLK1 (Homo sapiens), P53350; further: series mostly up to about 57 µM; on the % scale 0 is the no-effect control and ±100 the full control effect; nearly all actives have a fitted effect of over 65% in size
Starred values were filed as active, the others as inactive; ? = inconclusive; nt = no result shown; ! = a repeat was not active; [ ] = another dose, or the depositor's remark. The call rests on the fitted dose curve; in most records, active means well fitted curve in the direction sought with a large enough effect; inconclusive means small, poorly fitted or top-dose-only effect, or another doubt; inactive means no such curve, though single readings can be large; an effect the other way counts as inactive or inconclusive. Potency means the concentration at half of the fitted maximal effect.

SMILES	VDR inh	JMJD2A Tudor	HP1b binding inh	BAZ2B block	L3MBTL1 inh	PLK1 PBD block
COc1cc(CNn2c(C)n[nH]c2=S)cc(Br)c1OCC(=O)NC(C)(C)C	-4%	?	26%	-8%	3%	4%
O=c1c2ccccc2sn1-c1ccc(F)cc1	16µM*	13µM*	7%	4.5µM*	-11%	3µM*
CCOC(=O)c1c(NC(=O)Cn2nc(C(F)(F)F)cc2C)sc(C)c1C	-10%	-15%	11%	-20%	4%	27µM*
C=CCC(C)(O)c1ccc(OC)cc1 (stereo unspecified)	-2%	nt	nt	nt	nt	nt
O=C(Nc1ccc(S(=O)(=O)Nc2cnc3ccccc3n2)cc1)c1ccc(Cl)cc1Cl	-16%	-6%	-12%	nt	nt	-14%
CCC(C)Sc1cc(-c2nc3cc(C)ccn3c2NC2CCCCC2)ccc1OC (stereo unspecified)	-3%	50µM*	-10%	nt	-14%	-5%
Cc1ccc(S(=O)(=O)N2[C@@H](c3ccc(C(C)(C)C)cc3)C(C(=O)O)=CC[C@H]2c2cccc(Cl)c2)cc1	?	?	16%	nt	-10%	21µM*
CC(C)OCCCNC(=O)C(=O)Nc1c2c(nn1-c1ccccc1)CS(=O)(=O)C2	-5%	-17%	34%	-29%	nt	nt
Cc1ccc(NC(=O)CCNC(=O)N2CC(=O)Nc3ccccc32)cc1Cl	nt	nt	nt	nt	nt	2%
CCOC(=O)C1=C(SCC)c2cc3c(n2C1=O)CCCC3	?	35µM*	?	10µM*	25µM*	-13%
CCCNC(=O)COCc1cc(-c2ccc(F)cc2)on1	11%	5%	40%	4%	nt	nt
Cc1ccccc1OCCCCCNCCO	-12%	-14%	66%	15%	nt	0%
CC1=C[C@@H](C)[C@@H](c2ccccc2)OC1=O	4%	-19%	13%	nt	nt	-4%
Cc1ccc(N/C(=C\C(=O)c2ccccc2)C(=O)O)cc1	-22%	?	6%	56µM*	1%	-6%
Cc1nc(C)n(CC(=O)N2CCCC(C(=O)c3cccc4ccccc34)C2)n1 (stereo unspecified)	-2%	-16%	-26%	0%	1%	-14%
Cc1ccc(NS(=O)(=O)c2cc(N)ccc2Cl)c(C)c1	-17%	-14%[11.4 µM]	-2%	-9%	-1%	24µM*
COc1ccc(NC(=O)C2CCCN(S(=O)(=O)c3ccc(Br)s3)C2)cc1 (stereo unspecified)	-8%	-10%	19%	-4%	nt	nt
Cc1ccc(CNC(=O)c2ccc3c(O)c(S(=O)(=O)c4ccc(Cl)cc4)c(=O)[nH]c3c2)cc1	-3%	-3%	30%	-11%	nt	nt
COc1ccc(CNC(=O)c2ccc3c(c2)N(Cc2cccc(Cl)c2)C(=O)c2ccccc2S3)c(OC)c1	1%	-5%	27%	0%	nt	nt
CCCn1nc(-c2ccccc2)c2nc3ccccc3nc21	3%	70%	143%	67%	22%	17µM*
O=C(Nc1nc(-c2ccccn2)cs1)c1ncc(Cl)c(Cl)c1Cl	0%	-25%	29%	-6%	-9%	-9%
CCCc1cc(=O)n2c(C(=O)Nc3ccc(OCC)cc3)c(C(=O)Nc3ccc(C)cc3)sc2n1	8%	-5%	3%	-1%	nt	nt
CC(=O)Nc1c(C)nn(-c2ccccc2)c1N1CCC(C(=O)NCc2cccc(F)c2)CC1	8%	-16%	22%[57 µM]	8%	nt	nt
CCn1c(CNc2cccc(C(F)(F)F)c2)n[nH]c1=S	1%	50µM*	22%	-11%	7%	-1%
S=c1[nH]c2ccc(Cl)cc2[nH]1	?	45µM*	?	7%	14%[11.4 µM]	11µM*
SMILES	VDR inh	JMJD2A Tudor	HP1b binding inh	BAZ2B block	L3MBTL1 inh	PLK1 PBD block
Cc1ccccc1SCC(=O)Nc1ccc(N2CCOCC2)cc1	-27%	-32%	-4%	-37%	nt	19µM*
CCN(CCCNC(=O)CSc1cc(=O)n(CC)c2ccccc12)c1cccc(C)c1	-1%	32µM*	?	22µM*	nt	nt
CCOc1[nH]n(-c2ccccc2)c(=O)c1C=Nc1ccc(Cl)cc1	15%	?	-31%	?	5%	-7%
O=C(Cn1nnc(-c2ccccc2)n1)N/N=C/c1cccc([N+](=O)[O-])c1	7%	-15%	28%	-4%	-5%	4%
O=C(O)c1cc(N/N=C/c2ccc(-c3ccccc3)cc2)ccc1Cl	?	32µM*	-25%	?	nt	9.5µM*
CC(=O)N1N=C(c2c(-c3ccccc3)c3cc(Br)ccc3[nH]c2=O)CC1c1ccco1 (stereo unspecified)	79µM*	-28%	40%	-19%	-8%	-18%
Cc1[nH]c2ccccc2c1C(=O)CSc1nccc(=O)[nH]1	-12%	-16%	14%	-7%	-7%	?
CCN(CC)CCOc1ccc2c(c1)C(=NO)c1cc(OCCN(CC)CC)ccc1-2	-16%	-27%	-7%	8%[57.1 µM]	-3%	-7%
COc1ccc(Cl)cc1-c1n[nH]c(=S)n1C1CCCCC1	-5%	35µM*	15%	-20%	nt	-2%
CCCC(=O)Nc1nnc(-c2ccc3c(c2)OCCO3)o1	-6%	?	-7%	79µM*	-19%	?
Cc1ccc(-n2c3nc(=O)[nH]c(=O)c-3cc3c(C)nn(-c4ccccc4)c32)cc1Cl	-5%	3%	51%	nt	nt	nt
CC(=O)N1CCN(CC(=O)Nc2sccc2C#N)CC1	-5%	56µM*	-12%	-26%	nt	24µM*
Cc1cccc(OCC(=O)Nc2ccc3c(c2)nc(CN2CCCCC2)n3C)c1	12%	89µM*!	31%	?	nt	-29%
Cc1cc(C)c2c(ccc3ccccc32)n1	9%	-3%	36%	nt	nt	-3%
CCn1c(SC)nc2c([nH]c3ccccc32)c1=O	1%	-9%	42%	-1%	nt	nt
COc1ccc(C2Nc3ccc(Cl)cc3C(=O)N2Cc2ccccc2)cc1COc1ccc(NC(C)=O)cc1 (stereo unspecified)	nt	56µM*	nt	nt	nt	nt
CC(NO)C(C)(C)NO (stereo unspecified)	25%	40µM*	?	-28%	9%	1%
COc1ccc(-c2nc(C#N)c(NCc3ccc(C)cc3)o2)cc1OC	-1%	-8%	27%	-7%	nt	0%
Cc1cccc(C)c1N=C1NN=C(c2ccccc2F)CS1	-7%	-22%	12%	0%	-5%	1%
Cc1ccc(S(=O)(=O)n2nc(C)c(C#N)c2N)cc1	?	?	?	1%	7%	27µM*
CN(CCCOc1ccccc1Br)Cc1ccccc1	-10%	-13%	-11%	0%	-2%	-10%
CCOc1cc(S(=O)(=O)NCc2ccncc2)ccc1Cl	-8%	-18%	19%	-18%	-1%[11.4 µM]	-8%
